Assay: small-molecule microarray binders of probe aDKK1, primary screen, biochemical, biotinylated probe, 635/667 nm fluorescence (AID 1099);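 also: score merges 667nm spot fluorescence with signal to noise across triplicate slides; reference of the scale not given here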
Conditions: higher = more signal

SMILES	composite z-score
O=C1[C@H]2[C@H]3[C@H](O)[C@H](O)CC(=NO[C@@H]4O[C@H](CO)[C@@H](O)[C@H](O)[C@H]4O)[C@H]3CC[C@H]2C(=O)N1c1ccc(F)cc1F	0.0579
CCCNC(=O)OC[C@H]1O[C@H](CCON=C2c3cc(OC)ccc3O[C@H](c3cccc(OC)c3)[C@H]2O)C=C[C@@H]1Oc1ccc(OC)cc1	0.0079
O=C1[C@H]2CCn3c(=O)n(-c4ccccc4)c(=O)n3[C@H]2[C@H](O)[C@@H]2O[C@H]12	-0.418
CC(C)=CCCC(C)=CCON=C1C[C@@H](O)[C@@H](O)[C@@H]2[C@@H]3C(=O)N(Cc4ccc5c(c4)OCO5)C(=O)[C@@H]3CC[C@H]12	-0.101
O=C1[C@H]2[C@H]3[C@H](O)[C@H](O)CC(=NOCc4ccccc4)[C@H]3CC[C@H]2C(=O)N1C1CCCCC1	-0.163
CC(C)(C)N1C(=O)[C@H]2[C@H]3[C@H](O)[C@H](O)CC(=NOC[C@@H](O)COCc4ccco4)[C@H]3CC[C@H]2C1=O	0.486
COC(=O)[C@H](C)NC(=O)CCC1CC(OC(=O)NCc2ccc3c(c2)OCO3)CC2(CCCC(COC(=O)NCCC(C)C)O2)O1 (stereo partly specified)	-0.076
COC(=O)[C@H](C)NC(=O)CC=C[C@@H](C)[C@@H]1C=C[C@H](O)[C@@H](CO)O1	-0.607
CC(CCN1CCCCc2nc(C)c(C)cc21)=NOC[C@@H](O)[C@H]1O[C@@H]2OC(C)(C)O[C@@H]2[C@H]1O	-0.32
CC(C)=CCCC(C)=CCON=C1[C@H]2CCn3c(=O)n(-c4ccccc4)c(=O)n3[C@H]2[C@H](O)[C@@H]2O[C@H]12	-0.229
COc1ccc(OC[C@@H]2CC3[C@@H](c4ccc(Br)cc4)[C@H](C)CC[C@H]3C(=O)O2)cc1 (stereo partly specified)	-0.436
COC(=O)[C@H](C)NC(=O)CCC1CC(OC(=O)NCCc2ccc(F)cc2)CC2(CCCC(COC(=O)NCC3CCCCC3)O2)O1 (stereo partly specified)	-0.262
COC(=O)[C@H](C)NC(=O)CCC1CC(OC(=O)NCc2cccc3ccccc23)CC2(CCCC(COC(=O)NCCC(C)C)O2)O1 (stereo partly specified)	-0.144
O=C1[C@H]2[C@H]3[C@H](O)[C@H](O)CC(=NOC[C@@H](O)COCc4ccco4)[C@@H]3CC[C@H]2C(=O)N1c1cccc(Oc2ccccc2)c1	-0.334
CCOC(=O)NN=C1C[C@@H](O)[C@@H](O)[C@@H]2[C@@H]3C(=O)N(C[C@@H]4CCCO4)C(=O)[C@@H]3CC[C@H]12	-0.0748
C[C@@H](c1ccccc1)N1C(=O)[C@H]2[C@H]3[C@H](O)[C@H](O)CC(=NOCc4ccccc4)[C@@H]3CC[C@H]2C1=O	1.19
CCOC(=O)[C@H](Cc1ccccc1)NC(=O)CCC1CC(OC(=O)NCc2ccc3c(c2)OCO3)CC2(CCCC(COC(=O)NCCOc3ccccc3)O2)O1 (stereo partly specified)	-0.388
C[C@H]1CC[C@H]2C(=O)N[C@H](Cc3ccccc3)C(=O)N2[C@@H]1c1ccccc1	0.176

SMILES	composite z-score
CCN1C(=O)[C@H]2[C@H]3[C@H](O)[C@H](O)CC(=NOCC[C@@H]4C=C[C@H](OC(C)=O)[C@@H](COC(C)=O)O4)[C@@H]3CC[C@H]2C1=O	-0.107
CCCNC(=O)OC[C@H]1O[C@H](CCON=C[C@@H](NS(=O)(=O)c2ccc(C)cc2)[C@H](C)C=CCC(=O)OC)C=C[C@@H]1Oc1ccc(OC)cc1	-0.0175
C#CCCCON=C1C[C@@H](O)[C@@H](O)[C@@H]2[C@@H]3C(=O)N(C[C@@H]4CCCO4)C(=O)[C@@H]3CC[C@H]12	-0.201
CC(C)CON=C1C[C@@H](O)[C@@H](O)[C@@H]2[C@@H]3C(=O)N(c4ccc(F)cc4F)C(=O)[C@@H]3CC[C@@H]12	-0.153
O=C1C=C[C@@H](O)[C@@H]2[C@@H]3C(=O)N(Cc4ccccc4)C(=O)[C@@H]3CC[C@@H]12	-0.262
CC1(C)O[C@H]2OC([C@H](O)CON3C(=O)c4ccccc4C3=O)[C@H](O)[C@H]2O1 (stereo partly specified)	-0.467
C[C@H]1CC[C@H]2C(=O)OC(COc3ccc(C(C)(C)C)cc3)CN2[C@@H]1c1ccc(Br)cc1 (stereo partly specified)	-0.254
CC1(C)O[C@H]2O[C@H]([C@H](O)CON=C3[C@H]4CCn5c(=O)n(-c6ccccc6)c(=O)n5[C@H]4[C@H](O)[C@@H]4O[C@H]34)[C@H](O)[C@H]2O1	-0.179
CC(C)=CCCC(C)=CCON=C1C[C@@H](O)[C@@H](O)[C@@H]2[C@@H]3C(=O)N(c4cccc(Oc5ccccc5)c4)C(=O)[C@@H]3CC[C@H]12	-0.183
CCOC(=O)[C@H](Cc1ccccc1)NC(=O)CCC1CC(OC(=O)NCc2cccc3ccccc23)CC2(CCCC(COC(=O)NCc3ccc4c(c3)OCO4)O2)O1 (stereo partly specified)	-0.0102
CCCC[C@H]1CN2[C@@H](CC[C@@H](C)[C@@H]2c2ccc(Br)cc2)C(=O)O1	-0.1
CCOC(=O)[C@H](CC(C)C)NC(=O)CCC1CC(OC(=O)NCc2ccc3c(c2)OCO3)CC2(CCCC(COC(=O)NCCOc3ccccc3)O2)O1 (stereo partly specified)	0.0931
CCOC(=O)NN=C1C[C@@H](O)[C@@H](O)[C@@H]2[C@@H]3C(=O)N(CC)C(=O)[C@@H]3CC[C@H]12	-0.115
COc1ccc(COC(=O)NN=C2C[C@@H](O)[C@@H](O)[C@@H]3[C@@H]4C(=O)N([C@@H](C)c5ccccc5)C(=O)[C@@H]4CC[C@@H]23)cc1	0.0429
CCN1C(=O)[C@H]2[C@H]3[C@H](O)[C@H](O)CC(=NO[C@H](C)c4cn([C@@H]5COC[C@H]5O)nn4)[C@@H]3CC[C@H]2C1=O	-0.19
C[C@@H]1CC[C@H]2C(=O)O[C@@H](COc3ccc(C(C)(C)C)cc3)CN2[C@H]1c1ccc(Br)cc1	-0.251
CO[C@H]1COC(=O)CC=C[C@@H](C)COC(=O)[C@H]2CCCN2C(=O)CC=C[C@H]1C	-0.268
CC(CCN1CCCc2nc(C)c(C)cc21)=NO[C@@H](C)c1cn([C@H](CO)Cc2ccccc2)nn1	-0.264
